SMN2 splice up: SMN2 splice variant enhancement. HEK293 SMN2-luciferase splicing reporter, luminescence, 30-36 h. Potency, µM (titrated, usually from 46.1 µM), usual class: activators. AID 1458. 210,000 tested, 2.8% active; also: nearly all actives have a fitted effect of over 55% in size
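qHTS luciferase splicing reporter: luminescence rises when SMN2 exon 7 is included in transfected HEK293 cells. Compound exposure lasted 30-36 h at 37C, with 4.5 mM final sodium butyrate as control, followed by a ONE-Glo read.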
NPC1 promoter act: NPC1 promoter activation; 320,000 tested, 2.4% active; AID 485313; Potency, µM (highest dose often 9.22 µM), hits mostly activators; Huh7 NPC1 promoter luciferase reporter, 24 h; also: nearly all actives have a fitted effect of over 60% in size
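Luminescence read-out of NPC1 promoter-driven luciferase in stably transfected Huh7 cells; compounds delivered in DMSO and left 24 h at 37C, 5% CO2, qHTS titration format.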
FLuc counter: firefly luciferase modulation, counter-screen for miR-21 project; Potency, µM (titrated, usually from 57.5 µM), actives largely listed as inhibitors; AID 588342; purified FLuc, Km substrates, luminescence inhibition; P08659; 360,000 tested, 6.9% active; also: nearly all actives have a fitted effect of over 55% in size
Target sequence (P08659 whole entry, looked up): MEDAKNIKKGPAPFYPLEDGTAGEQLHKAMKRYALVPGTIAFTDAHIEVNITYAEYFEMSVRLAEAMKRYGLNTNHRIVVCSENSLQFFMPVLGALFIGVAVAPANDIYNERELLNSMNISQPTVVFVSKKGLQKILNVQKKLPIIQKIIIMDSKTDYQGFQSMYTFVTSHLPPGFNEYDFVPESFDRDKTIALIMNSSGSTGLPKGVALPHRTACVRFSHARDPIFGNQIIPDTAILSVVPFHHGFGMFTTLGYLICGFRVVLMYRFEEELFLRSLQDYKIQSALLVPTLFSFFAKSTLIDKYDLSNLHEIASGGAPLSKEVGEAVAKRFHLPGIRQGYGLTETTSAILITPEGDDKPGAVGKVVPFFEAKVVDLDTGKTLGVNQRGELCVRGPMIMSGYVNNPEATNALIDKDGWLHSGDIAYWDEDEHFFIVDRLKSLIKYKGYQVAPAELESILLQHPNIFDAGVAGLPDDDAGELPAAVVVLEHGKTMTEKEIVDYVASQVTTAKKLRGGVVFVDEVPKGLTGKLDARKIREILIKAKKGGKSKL
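Biochemical qHTS of compounds, final roughly 60 µM downward over six points, against 10 nM purified firefly luciferase using Km concentrations of substrates (10 uM D-luciferin, 10 uM ATP) in Tris acetate pH 7.5 buffer; luminescence output.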
ELG1 genotoxic: induces genotoxicity in HEK293T cells with luciferase-tagged ELG1. HEK293T ELG1-luciferase reporter, luminescence, 16 h. Potency, µM (highest dose often 46 µM), most hits filed as activators. 330,000 tested, 1.3% active. AID 504466; also: nearly all actives have a fitted effect of over 60% in size
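Screening used a luciferase reporter fused to human ELG1 in HEK293T cells. Luminescence was read on a CCD plate imager after 16 hr exposure and 30 min ONE-Glo incubation.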
Rab9 promoter act: activators of Rab9 promoter | Potency, µM (titrated, usually from 9.22 µM), actives largely listed as activators | AID 485297 | Huh7 Rab9 promoter-luciferase reporter, luminescence, 24 h | 320,000 tested, 2.8% active; also: nearly all actives have a fitted effect of over 60% in size
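Luminescence from Amplite-detected luciferase (10 minutes, ambient) reports Rab9 promoter activation. Before that, stable Rab9-luciferase Huh7 cells (1500/well, reduced-serum OP-MEM I plus 10% FBS) were exposed to compound for 24 hours at 37C.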
Of the large screens only hits and unclear results are named; the others gave an inactive call. An excerpt weighted towards active compounds, which were near 7.4% of everything screened. Calls follow the shape of the dose curve; as a rule, active = well fitted curve in the direction sought with a large enough effect; inconclusive = small, poorly fitted or top-dose-only effect, or another doubt; inactive = no such curve, though single readings can be large; an effect the other way counts as inactive or inconclusive.

CCOC(=O)c1sc(NC(=O)CSc2ncccn2)nc1C	none (no result: SMN2 splice up)
COc1ccc(-c2nc(C)c(CCNC(=O)C(=O)Nc3cccc(F)c3)s2)cc1OC	none (no result: SMN2 splice up, NPC1 promoter act, ELG1 genotoxic, Rab9 promoter act)
COc1ccc(/C(=N\Nc2ccccc2C(=O)O)c2ccccc2)cc1	FLuc counter 9.5µM
COc1ccc(NC(=O)c2csc(C)c2)cc1OC	FLuc counter inconclusive, ELG1 genotoxic inconclusive (no result: SMN2 splice up)
C=CCSC1=N/C(=C\C=C\c2ccco2)C(=O)S1	FLuc counter 13µM
Cc1cccc(NC(=O)c2cc(-c3cc(C)ccc3O)n[nH]2)c1	NPC1 promoter act 1.1µM, FLuc counter 3µM, ELG1 genotoxic inconclusive, Rab9 promoter act inconclusive (no result: SMN2 splice up)
CCN(CC)CCCn1c2c(c(SCC(=O)Nc3cc(OC)cc(OC)c3)nc1=O)CCC2	none (no result: SMN2 splice up)
O=C(/C=C/Nc1ccc(F)cc1)c1ccco1	SMN2 splice up 16µM, NPC1 promoter act 4µM, FLuc counter 0.95µM, ELG1 genotoxic 2.1µM, Rab9 promoter act 2.8µM
COc1ccc(-c2ccc(-c3nnc(-c4ccncc4)o3)cc2)cc1	FLuc counter inconclusive
COc1ccc(-c2noc(-c3ccoc3C)n2)cc1	NPC1 promoter act 2.8µM, FLuc counter 2.4µM, ELG1 genotoxic inconclusive, Rab9 promoter act 1.6µM (no result: SMN2 splice up)
CC(C)(C)C(=O)O/N=C(\N)c1ccc(Br)cc1	FLuc counter 21.3µM (no result: SMN2 splice up)
COc1ccc(C(=O)CC2SC(N)=NC2=O)cc1 (stereo not given)	none (no result: SMN2 splice up)
S=C(NCCCN1CCOCC1)Nc1ccc(-c2nc3ccccc3[nH]2)cc1	FLuc counter inconclusive
O=C(COC(=O)CCCSc1nc2ccccc2[nH]1)Nc1ccc(Cl)cc1	FLuc counter 19µM
COc1ccccc1NC(=O)C(=O)N/N=C/c1cccs1	FLuc counter 9.53µM, ELG1 genotoxic inconclusive, Rab9 promoter act inconclusive
COc1ccc(NC(=O)c2cc(-c3ccco3)on2)cc1	SMN2 splice up inconclusive, FLuc counter inconclusive
COc1ccc(C(=O)c2ccsc2N)cc1	NPC1 promoter act 3.5µM, FLuc counter 17µM, ELG1 genotoxic inconclusive, Rab9 promoter act inconclusive (no result: SMN2 splice up)

High-throughput results deposited in PubChem BioAssay by National Center for Advancing Translational Sciences (NCATS).
